# SMN2 splice enh: SMN2 splice variant enhancement | HEK293 SMN2-luciferase splicing reporter, luminescence, 30-36 h | Potency, µM (titrated, usually from 46.1 µM), for inactives: at the highest dose activity change, positive = activation, most hits filed as activators | actives 2.8% (n = 210,000); note: % of control where 0% means no effect; nearly all actives have a fitted effect of over 55% in size
#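 HEK293 cells carry an SMN2 […]–luciferase reporter in which exon 7 inclusion puts luciferase in frame. Cells were plated 10-12 h before compound addition, then incubated 30-36 h at 37C. ONE-Glo luminescence was read; sodium butyrate at 4.5 mM final served as control.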
# FLuc modulator: firefly luciferase modulation, counter-screen for miR-21 project | Potency, µM (doses to about 57.5 µM), for inactives: top-dose activity change, negative = inhibition, usual class: inhibitors | actives 6.9% (n = 360,000) | P08659 | purified FLuc, Km substrates, luminescence inhibition | AID 588342;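 note: plate controls were vehicle for no effect and reference inhibitor for full effect; nearly all actives have a fitted effect of over 55% in size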
# Target sequence (P08659 whole entry, looked up): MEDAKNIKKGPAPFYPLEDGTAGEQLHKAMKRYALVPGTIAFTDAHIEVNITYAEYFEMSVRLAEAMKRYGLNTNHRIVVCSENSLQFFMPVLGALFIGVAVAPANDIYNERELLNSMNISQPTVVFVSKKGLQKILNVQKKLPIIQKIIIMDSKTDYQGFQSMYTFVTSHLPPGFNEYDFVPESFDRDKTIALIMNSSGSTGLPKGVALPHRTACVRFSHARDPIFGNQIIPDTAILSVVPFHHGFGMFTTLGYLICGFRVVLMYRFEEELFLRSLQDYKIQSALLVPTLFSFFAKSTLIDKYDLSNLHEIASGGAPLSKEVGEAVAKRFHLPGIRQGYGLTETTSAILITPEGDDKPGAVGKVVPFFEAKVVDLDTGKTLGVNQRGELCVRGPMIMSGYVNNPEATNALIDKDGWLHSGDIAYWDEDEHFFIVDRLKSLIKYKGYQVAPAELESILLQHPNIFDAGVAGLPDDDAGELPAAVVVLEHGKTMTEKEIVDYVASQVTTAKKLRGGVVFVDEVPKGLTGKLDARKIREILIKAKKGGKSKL
#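 Purified P. pyralis luciferase (10nM final) with 10uM D-luciferin and 10uM ATP (Km levels) in 50mM Tris acetate pH 7.5, 10mM Mg acetate, 0.01% Tween-20, 0.05% BSA; qHTS 6-point titration, ~60 µM downward; luminescence read.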
# Rab9 promoter act: activates the Rab9 promoter | Huh7 Rab9 promoter-luciferase reporter, luminescence, 24 h | Potency, µM (titrated, usually from 9.22 µM), for inactives: at the top dose activation, negative = inhibition, most hits filed as activators | actives 2.8% (n = 320,000); note: % of control where 0% means no effect; nearly all actives have a fitted effect of over 60% in size
#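 Quantitative HTS format; Huh7 Rab9-luciferase reporter cells (1500/well) receive compound 2 h post-plating, incubate 24 h at 37 °C, then get luciferase reagent for 10 min before luminescence reading.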
# NPC1 promoter act: NPC1 promoter activation | Huh7 NPC1 promoter luciferase reporter, 24 h | Potency, µM (top dose mostly 9.22 µM), for inactives: at the top dose activation, usual class: activators | actives 2.4% (n = 320,000) | AID 485313; note: % of control where 0% means no effect; nearly all actives have a fitted effect of over 60% in size
#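 Luciferase expression driven by the NPC1 promoter was measured in stably transfected Huh7 cells after a 24 h compound incubation, using a luciferase reagent and a luminescence read.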
# ELG1 genotox: inducers of genotoxicity in HEK293T ELG1-luciferase cells | HEK293T ELG1-luciferase reporter, luminescence, 16 h | Potency, µM (highest dose often 46 µM), without a hit: top-dose activity change, positive = activation, usual class: activators | actives 1.3% (n = 330,000) | AID 504466; note: % of control where 0% means no effect; nearly all actives have a fitted effect of over 60% in size
#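 After overnight (16 hr) compound treatment at 37 °C, ELG1-luciferase HEK293T cells were lysed with ONE-Glo; luminescence quantified 30 min later at room temperature.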
# Luc counter: counter-screen: inhibitors of Kinase-Glo firefly luciferase. actives 0.28% (n = 200,000). Potency, µM (highest dose often 38.3 µM), for the others: at the top dose activity change, negative = inhibition, actives largely listed as inhibitors. Q27757. Kinase-Glo luciferase, ATP luminescence, 8 min; note: % is set by controls: 0 for no effect and ±100 for the full control effect; nearly all actives have a fitted effect of over 60% in size
#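 Substrate mix (final 50 mM imidazole pH 7.2, 50 mM KCl, 7 mM MgCl2, 10 uM ATP, 0.01% Tween 20, 0.05% BSA) plus pin-tool compound, then Kinase-Glo detection mix; 8 min ambient, luminescence read.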
# Active calls of the source: *; ? = inconclusive; / = not tested or not shown; [ ] = remark or other dose. The list is not random: actives were taken first. Their share in the collection is about 7.5%. Calls come from the whole dose curve; as a rule, active = well fitted curve in the direction sought with a large enough effect; inconclusive = small, poorly fitted or top-dose-only effect, or another doubt; inactive = no such curve, though single readings can be large; an effect the other way counts as inactive or inconclusive. Potency is the fitted concentration of half-maximal effect.
SMILES,SMN2 splice enh,FLuc modulator,Rab9 promoter act,NPC1 promoter act,ELG1 genotox,Luc counter
COCCNC(=O)Cc1c(C)c2c(cc(C)c3c(C(C)(C)C)coc32)oc1=O,/,2.7µM*,-8%,-19%,4%,/
NNc1nc(-c2ccccc2)cc(-c2ccc(Br)cc2)n1,/,?,-3%,-4%,-9%,/
COc1ccccc1NC(=O)c1sc2ncn(Cc3ccccc3Cl)c(=O)c2c1C,/,-4%,/,/,/,/
O=C(NNC(=S)NC1CCCCC1)c1sc2ccccc2c1Cl,-18%,?,-5%,5%,-3%,2%
CC1=CC(=C2N=C(c3ccccc3)OC2=O)C=C(C)O1,12%,?,?,?,7%,-3%
Cc1ccc(NC(=O)c2ccc3c(c2)OCCO3)cc1,0.71µM*,0.54µM*,0.1µM*,0.32µM*,?,-11%
O=S(=O)(c1ccc(-c2nc3ccccc3s2)cc1)N1CCCC1,-13%,-12%,2.8µM*,?,?,10%
CCN(CC)C(=O)c1sc(NC(=O)c2ccc3c(c2)OCO3)c(C(N)=O)c1C,/,19µM*,?,?,5%,/
Cc1cnc(C(=O)OCC(=O)c2cc(C)n(C)c2C)cn1,5%,-15%,4%,-2%,2%,0%
O=C(Nc1ccc(N2CCCC2)c(Cl)c1)c1ccco1,6.3µM*,4.8µM*,0.5µM*,1.4µM*,?,-12%
Cc1ccc(C(=O)CSc2nnc3ccccn23)c(C)c1,10µM*,2.7µM*,0.79µM*,2µM*,4.6µM*,1%
Cn1c(=O)c2c(nc3n2CC(O)CN3c2ccc(O)cc2)n(C)c1=O (stereo unspecified),/,-2%,1%,-2%,-4%,/
C/C(=C\C(=O)c1ccccc1)Nc1ccc(Br)c(Cl)c1,-2%,21µM*,?,24%,13%,-2%
Cc1ccc(N/C=C/C(=O)c2ccc(C)cc2)cc1,/,0.76µM*,1.6µM*,1.4µM*,?,-14%
CCCN1C(=O)/C(=N\OCC(=O)NCC(F)(F)F)c2ccccc21,16%,-1%,3%,-1%,1%,-1%
CN(C)S(=O)(=O)c1ccc(C(=O)N2CC(=O)Nc3ccc(Br)cc3C2c2ccc(F)cc2)cc1 (stereo unspecified),9%,?,/,/,/,/
COc1ccc(NC(=S)NNC(=O)c2cccs2)cc1,25%,-6%,4µM*,0%,?,-2%
CC(NC(=O)c1ccccc1NS(=O)(=O)c1ccc(CCC(=O)O)cc1)c1ccccc1 (stereo unspecified),/,-1%,4%,-1%,3%,/
Cc1cc(C)n(-c2nc(Nc3ccccc3)nc(-n3nc(C)cc3C)n2)n1,-18%,5%,3%,2%,-4%,1%
COc1ccccc1OCCSc1nc2ccccc2n1CCC(=O)O,/,27µM*,-2%,1%,6%,/
O=C(CCCc1ccccn1)c1ccccc1,2.8µM*,/,/,/,/,-3%[7.66 µM]
CCCOC(=O)c1ccc(NC(=O)c2ccoc2C)cc1,?,9.5µM*,1.6µM*,3.2µM*,15%,?
O=c1oc(/C=C/c2ccccc2)nc2sc3c(c12)CCC3,11µM*,0.95µM*,?,21%,14µM*,-23%
C=CCn1c(SCC(N)=O)nc2scc(-c3ccc(C)o3)c2c1=O,/,4.8µM*,2.5µM*,?,?,6%
O=C(NCc1ccc(-c2nc3ccccc3s2)cc1)c1ccc(Br)o1,-21%[1.84 µM],11µM*,24%,14%,?,-3%
SMILES,SMN2 splice enh,FLuc modulator,Rab9 promoter act,NPC1 promoter act,ELG1 genotox,Luc counter
COc1ccc(-c2nnc(N)s2)cc1,11%,17µM*,23%,22%,?,-2%
COc1cccc(NC(=O)CN(C)C(=O)c2sc3cc(Cl)ccc3c2Cl)c1,/,4%,0%,-2%,-3%,/
O=C(NC1CCCC1)c1cc(-c2ccccc2Cl)on1,/,5.4µM*,2.5µM*,1.6µM*,?,/
Cn1/c(=N\NC(=O)c2ccccc2Cl)sc2ccccc21,?,17µM*,?,?,-3%,3%
CCN(CC(=O)NCc1cccs1)C(=O)CCCOc1ccc(C(C)(C)C)cc1,/,?,-5%,0%,-2%,/
S=c1[nH]nc(-c2cc(-c3ccccc3)n[nH]2)n1/N=C/c1ccccc1,/,?,2%,-3%,1%,/
Cc1ccc(NC(=O)c2ccc(-c3cccc(Cl)c3C)o2)cc1,-19%,7.6µM*,/,/,/,/
O=C(CSc1nnc2ccccn12)NCc1ccc2c(c1)OCO2,-9%,7%,-8%,-1%,4%,-4%
O=C(Cc1cccs1)Nc1cccc(-c2nc3ccccc3o2)c1,-6%,-6%,-3%,-1%,1%,0%
Cc1ccc2[nH]cc(CCNC(=O)c3ccc4c(c3)OCO4)c2c1,/,?,-3%,11%,-6%,/
Cc1cccc(-c2nsc(SCC(=O)N3CCCC3)n2)c1,14µM*,6µM*,1.4µM*,1.6µM*,?,-5%
C=CCNc1oc(/C=C/c2ccccc2)nc1C#N,11µM*,4.8µM*,2.2µM*,2.5µM*,?,-1%
COc1ccc(NC(=O)c2cc3c(=O)n(Cc4cccs4)ccc3nc2C)c(OC)c1,/,-3%,/,/,/,/
O=C(N/N=C/c1c[nH]c2ccccc12)c1ccn(Cc2ccc(Cl)cc2Cl)n1,-7%,?,-2%,-6%,-12%,-9%
COc1ccc(-c2nc(CSc3nncn4c3cc3sccc34)c(C)o2)cc1OC,/,1%,/,/,/,/
CCOC(=O)c1ccc(NC(=S)NC(=O)c2nn(CC)cc2Br)cc1,12%,-3%,2%,10%,2%,0%
CC(C)c1ccc(-c2nc3ccccc3s2)cc1,/,0.076µM*,-37%,-18%,-9%,/
Cc1ccc(S(=O)(=O)c2nc(-c3ccccc3Cl)oc2N(C)C)cc1,/,15µM*,-1%,-4%,?,/
Clc1ccccc1OCc1nc(-c2ccccn2)no1,4.5µM*,1.9µM*,0.32µM*,0.45µM*,4.6µM*,-12%
CC(C)(C)c1nnc(NC(=O)COc2ccc3c(c2)OCO3)s1,/,12µM*,?,3.5µM*,?,/
Cc1cc(C)c2c(N)c(C(=O)c3ccccc3)oc2n1,-7%,24µM*,/,/,/,-2%
Cc1ccc2oc(C(=O)N3CCN(CC(=O)NC(C)C)CC3)c(C)c2c1,/,2%,-1%,0%,0%,/
CSc1ccc(/C=C/C(=O)c2ccc(NC(=O)Cc3ccccc3)cc2)cc1,-10%,12µM*,4%,0%,-4%,-1%
Cc1cccc(OCCCC(=O)Nc2ccc(S(=O)(=O)Nc3onc(C)c3C)cc2)c1,10%,0%,2%,0%,-2%,-1%
CC1=NN(c2ccccc2)C(=O)/C1=C/c1cccs1,3%,8.5µM*,-2%,9%,17%,-1%
CCc1ccc(C2CC(=O)c3c([nH]c(C(=O)OCCOc4ccccc4)c3C)C2)cc1 (stereo unspecified),-10%,-3%,/,/,/,/
COc1ccc(/C(C)=N/Nc2nncc3ccccc23)cc1,/,1.3µM*,0.71µM*,1.6µM*,?,/

# Screens (PubChem BioAssay)
